Screens as filed in PubChem.
TDP1 block: TDP1 (human) enzyme inhibition | Q9NUW8 | recombinant TDP1, AlphaScreen DNA substrate cleavage | Potency, µM (highest dose often 130 µM), for inactives: at the top dose activity change, negative = inhibition, most hits filed as inhibitors | 0.28% of 350,000 active | AID 485290; note: nearly all actives have a fitted effect of over 40% in size
Target sequence (Q9NUW8 whole entry, looked up): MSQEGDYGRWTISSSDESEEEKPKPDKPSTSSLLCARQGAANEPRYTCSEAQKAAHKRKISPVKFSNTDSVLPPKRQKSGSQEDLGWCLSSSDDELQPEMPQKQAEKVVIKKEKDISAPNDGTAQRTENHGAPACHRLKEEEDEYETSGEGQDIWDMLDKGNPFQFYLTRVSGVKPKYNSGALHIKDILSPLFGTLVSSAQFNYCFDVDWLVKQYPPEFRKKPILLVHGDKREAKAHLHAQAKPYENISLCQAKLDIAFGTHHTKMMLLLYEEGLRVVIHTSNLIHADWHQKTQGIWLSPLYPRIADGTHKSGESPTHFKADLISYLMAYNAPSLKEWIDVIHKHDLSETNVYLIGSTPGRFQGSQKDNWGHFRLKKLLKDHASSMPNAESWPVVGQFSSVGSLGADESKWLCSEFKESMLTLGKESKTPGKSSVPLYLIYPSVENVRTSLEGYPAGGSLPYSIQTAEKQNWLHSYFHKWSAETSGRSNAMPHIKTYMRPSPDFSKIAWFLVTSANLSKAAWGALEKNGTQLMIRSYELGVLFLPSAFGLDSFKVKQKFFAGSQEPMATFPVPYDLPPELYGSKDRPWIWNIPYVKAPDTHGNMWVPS
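Steps: enzyme plus compound, 15 min RT; add biotin/phosphotyrosine-FITC oligonucleotide (15 nM final), react 5 min; add donor/acceptor beads (10 ug/ml final), 10 min; read AlphaScreen. Tdp1 at 1 nM final.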
RORg inh: ROR gamma (mouse) transcription inhibition | P51450 | Drosophila S2 Gal4-RORgamma UAS-luciferase reporter, 20 h | Potency, µM (doses to about 53.6 µM), for the others: top-dose activity change, negative = inhibition, hits mostly inhibitors | 5.4% of 310,000 active | AID 2551; note: nearly all actives have a fitted effect of over 60% in size
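Luminescence from a UAS-regulated Photinus luciferase reporter in stably transfected Drosophila Schneider cells is measured; decreased signal marks ROR gamma inhibition. Fusion expression is induced by 700 uM copper sulfate for 20 hr.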
DT40 TDP1 no CPT: qHTS for Inhibitors of human tyrosyl-DNA phosphodiesterase 1 (TDP1): qHTS in cells in absence of CPT. DT40 Tdp1-/- hTDP1 cells, no CPT, ATP luminescence, 48 h. Potency, µM (top dose mostly 46.2 µM), inactives show top-dose activity change, negative = growth inhibition, actives largely listed as inhibitors. 15% of 420,000 active. AID 686978, 2013; note: nearly all actives have a fitted effect of over 55% in size
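Cells were dispensed at 400 per well, compounds added by pin tool, plates incubated ≥48 hr at 37 °C, then CellTiter-Glo added for 30 min at room temperature before luminescence reading. Line: DT40 Tdp1-/- complemented with hTDP1; camptothecin omitted.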
DT40 TDP1 CPT: DT40-hTDP1 cell growth loss with CPT; chicken DT40 Tdp1-/-;hTDP1 cells + 20 nM CPT, ATP luminescence, 48 h; Potency, µM (series often up to 46.2 µM), without a hit: at the highest dose activity change, negative = growth inhibition, most hits filed as inhibitors; 12% of 420,000 active; note: nearly all actives have a fitted effect of over 55% in size
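Cell growth measured by CellTiter-Glo luminescence after a minimum 48 h, 37 C compound exposure with 20 nM CPT in Tdp1-knockout DT40 cells stably expressing hTDP1, seeded 400/well; qHTS titration format.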
Gal4-VP16 FLuc: counter-screen for ROR gamma inhibitors: Gal4-VP16 reporter; Drosophila S2 Gal4-VP16 UAS-luciferase, luminescence, 20 h; Potency, µM (doses to about 53.6 µM), for the others: at the top dose activity, negative = inhibition, actives largely listed as inhibitors; 3.5% of 310,000 active;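 note: Gal4-VP16 expression switched on by copper sulfate through the metallothionein promoter; nearly all actives have a fitted effect of over 50% in size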
An asterisk follows results filed as active; ! = not confirmed by another sample; [ ] = remark or other dose. Compounds with a hit are over-represented: about 19% of the library has one in this group of screens. Calls come from the whole dose curve; as a rule, active = well fitted curve in the direction sought with a large enough effect; inconclusive = small, poorly fitted or top-dose-only effect, or another doubt; inactive = no such curve, though single readings can be large; an effect the other way counts as inactive or inconclusive. % is set by controls: 0 for no effect and ±100 for the full control effect; potency is the fitted concentration of half-maximal effect.

Results for CSc1ccc(CN2CCC(Oc3cccc(C(=O)N4CCCC4)c3)CC2)cc1 ?
TDP1 block: 1%; RORg inh: -11%; DT40 TDP1 no CPT: 18µM*; DT40 TDP1 CPT: 21µM*; Gal4-VP16 FLuc: 0%

Results for NC(=S)N=Nc1c(O)n(CC(=O)Nc2ccccc2)c2ccccc12 ?
RORg inh: inconclusive; DT40 TDP1 no CPT: -10%; DT40 TDP1 CPT: -22%; Gal4-VP16 FLuc: -15%

What do the screens show for `Cc1ccc(C2c3c(-c4ccccc4O)n[nH]c3C(=O)N2CCCO)cc1` (stereo not given)?
TDP1 block: 7%; DT40 TDP1 no CPT: 29µM*; DT40 TDP1 CPT: 18µM*

Results for COc1ccc(-c2cn3c(C)c(C(=O)N4CCc5ccccc5C4)sc3n2)cc1 ?
RORg inh: -11%; DT40 TDP1 no CPT: 21µM*; DT40 TDP1 CPT: 18µM*; Gal4-VP16 FLuc: -2%

What do the screens show for `CC(C)Oc1c(Cl)cc(CNC(C)(C)CO)cc1Cl`?
TDP1 block: 1%; RORg inh: -39%; DT40 TDP1 no CPT: -17%; DT40 TDP1 CPT: -25%; Gal4-VP16 FLuc: 4%

Results for CCN1CCN(C2CC(=O)NC2=O)CC1 (stereo not given) ?
TDP1 block: -2%; RORg inh: 7%; Gal4-VP16 FLuc: -20%

What do the screens show for `CCOC(=O)Cc1csc(NC(=O)c2cc(-c3ccncc3)nc3ccccc23)n1`?
TDP1 block: 2%; DT40 TDP1 no CPT: inconclusive; DT40 TDP1 CPT: 16µM*

How did CCS(=O)(=O)N1CCc2cc(C(=O)NCc3ccc(Cl)cc3)ccc21 do in these assays?
TDP1 block: 9%; DT40 TDP1 no CPT: 16µM*; DT40 TDP1 CPT: inconclusive

Results for COc1cccc(Nc2nc(C(N)Cc3ccccc3)cs2)n1 (stereo not given) ?
DT40 TDP1 no CPT: 16µM*; DT40 TDP1 CPT: 13µM*

How did Cn1c(=O)oc2cc(S(=O)(=O)N3CCCC(C(=O)NCC4COc5ccccc5O4)C3)ccc21 (stereo not given) do in these assays?
TDP1 block: 8%; RORg inh: inconclusive; DT40 TDP1 no CPT: inconclusive; DT40 TDP1 CPT: inconclusive; Gal4-VP16 FLuc: -15%

What do the screens show for `Cc1cccc(NC(=S)NC(C)(C)CC(C)(C)C)c1`?
TDP1 block: 3%; RORg inh: 2.2µM*; DT40 TDP1 no CPT: 18µM*; DT40 TDP1 CPT: -1%; Gal4-VP16 FLuc: 8.9µM*

What do the screens show for `FC(F)(F)c1nc2ccccc2n2c(-c3c(Cl)cccc3Cl)nnc12`?
TDP1 block: 3%; RORg inh: 3%; DT40 TDP1 no CPT: 21µM*; DT40 TDP1 CPT: 26µM*; Gal4-VP16 FLuc: 14%

Results for Cc1nc2ncnn2c(N2CCN(C(c3ccccc3)c3ccccc3)CC2)c1C ?
TDP1 block: 6%; RORg inh: inconclusive; DT40 TDP1 no CPT: 13µM*; DT40 TDP1 CPT: 21µM*; Gal4-VP16 FLuc: 21%

What do the screens show for `O=c1[nH]c(Nc2ccc(F)cc2)cc2ccccc12`?
TDP1 block: 3%; RORg inh: 1%; DT40 TDP1 no CPT: inconclusive; DT40 TDP1 CPT: -26%; Gal4-VP16 FLuc: -2%

What do the screens show for `COc1ccc(/C=N/NC(=O)c2ccc3c(c2)OCO3)cc1`?
RORg inh: -9%; DT40 TDP1 no CPT: -12%; DT40 TDP1 CPT: -8%; Gal4-VP16 FLuc: -8%

Results for O=C(Nc1ccc(N2CCN(C(=O)c3ccco3)CC2)cc1)c1ccccc1Br ?
TDP1 block: 3%; RORg inh: 10%; DT40 TDP1 no CPT: inconclusive; DT40 TDP1 CPT: inconclusive; Gal4-VP16 FLuc: 28%

Results for CN(C(=O)c1cc2nc(-c3ccco3)cc(C(F)(F)F)n2n1)c1ccc(OC(F)(F)Cl)cc1 ?
TDP1 block: 2%

Results for Cc1ccc(S(=O)(=O)c2cn(CC(=O)Nc3ccc(C)c(Cl)c3)c3ccc(C)cc3c2=O)cc1 ?
TDP1 block: 6%; DT40 TDP1 no CPT: 1%; DT40 TDP1 CPT: 6%

How did CCC(Sc1nnc(C)n2c1cc1sccc12)C(=O)Nc1ccccc1F (stereo not given) do in these assays?
TDP1 block: 0%; DT40 TDP1 no CPT: 21µM*; DT40 TDP1 CPT: inconclusive

How did Cc1cc(N=Cc2c(O)n(-c3ccc4c(c3)OCO4)c(=O)c3ccccc23)ccn1 do in these assays?
TDP1 block: 3%; RORg inh: inconclusive; DT40 TDP1 no CPT: 18µM*; DT40 TDP1 CPT: 18µM*; Gal4-VP16 FLuc: inconclusive

How did Cc1ccccc1OCC(=O)Nc1ccc2nc(SCC(=O)N3CCCC3)sc2c1 do in these assays?
TDP1 block: 2%; DT40 TDP1 no CPT: 15µM*; DT40 TDP1 CPT: 16µM*

Results for Cc1cc(Br)ccc1NC(=O)C1CCN(S(=O)(=O)c2cccc3nsnc23)CC1 ?
TDP1 block: 2%; DT40 TDP1 no CPT: inconclusive; DT40 TDP1 CPT: inconclusive

What do the screens show for `CCC(C)c1ccccc1N1CC(C(=O)NCCC2=CCCCC2)CC1=O` (stereo not given)?
TDP1 block: 0%; DT40 TDP1 no CPT: 16µM*; DT40 TDP1 CPT: 18µM*

What do the screens show for `CCC(=O)NC(c1cccs1)c1cc(Cl)c2ccccc2c1O` (stereo not given)?
TDP1 block: 0%

Results for Cc1ccc(S(=O)(=O)c2nc(Nc3ccccc3N3CCOCC3)sc2Cl)cc1 ?
TDP1 block: 10%; RORg inh: -1%; DT40 TDP1 no CPT: inconclusive; DT40 TDP1 CPT: inconclusive; Gal4-VP16 FLuc: -6%

Results for COc1ccc(CCNC(=O)c2cc3sc(Cl)cc3n2C)cc1OC ?
TDP1 block: 8%; RORg inh: 25%; DT40 TDP1 no CPT: inconclusive; DT40 TDP1 CPT: inconclusive; Gal4-VP16 FLuc: -6%

Results for COCCNCCCCSc1ccc(Cl)cc1 ?
TDP1 block: -1%; RORg inh: 0%; DT40 TDP1 no CPT: 18µM*; DT40 TDP1 CPT: 15µM*; Gal4-VP16 FLuc: 3%

Results for CC1CN(S(=O)(=O)c2cccc(C(=O)OC/C(O)=C(\C#N)c3nc4ccccc4[nH]3)c2)CC(C)O1 (stereo not given) ?
TDP1 block: 5%; RORg inh: 11µM*; DT40 TDP1 no CPT: inconclusive; DT40 TDP1 CPT: inconclusive; Gal4-VP16 FLuc: inconclusive

How did CNC(=O)[C@H]1O[C@@H](n2cnc3c(NCc4cccc(I)c4)nc(Cl)nc32)[C@H](O)[C@@H]1O do in these assays?
TDP1 block: 10%; DT40 TDP1 no CPT: 21µM*!; DT40 TDP1 CPT: inconclusive
